Screening results deposited in PubChem BioAssay by National Center for Advancing Translational Sciences (NCATS).
DT40 TDP1 no CPT: qHTS for Inhibitors of human tyrosyl-DNA phosphodiesterase 1 (TDP1): qHTS in cells in absence of CPT | 420,000 compounds, 15% hits | DT40 Tdp1-/- hTDP1 cells, no CPT, ATP luminescence, 48 h | Potency, µM (highest dose often 46.2 µM), for the others: at the top dose activity change, negative = growth inhibition, actives largely listed as inhibitors; further: potency means the concentration at half of the fitted maximal effect; nearly all actives have a fitted effect of over 55% in size
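Cells were dispensed at 400 per well, compounds added by pin tool, plates incubated ≥48 hr at 37 °C, then CellTiter-Glo added for 30 min at room temperature before luminescence reading. Line: DT40 Tdp1-/- complemented with hTDP1; camptothecin omitted.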
ELG1 repair inh: qHTS screen for small molecules that inhibit ELG1-dependent DNA repair in human embryonic kidney (HEK293T) cells expressing luciferase-tagged ELG1; HEK293T ELG1-luciferase reporter, luminescence, 16 h; DNA damage induced by 5-fluorouridine; Potency, µM (top dose mostly 46.1 µM), for the others: top-dose activity change, negative = inhibition, usual class: inhibitors; AID 504467, 2011; 330,000 compounds, 2.3% hits; further: potency means the concentration at half of the fitted maximal effect; nearly all actives have a fitted effect of over 55% in size
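Quantitative HTS, concentration-response format. 2,000 cells/well co-treated with 5-fluorouridine and compound, 16 hr in 5% CO2 at 37 °C; ONE-Glo luminescence read after 30 min.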
TDP1 cell CPT: qHTS for Inhibitors of human tyrosyl-DNA phosphodiesterase 1 (TDP1): qHTS in cells in presence of CPT; chicken DT40 Tdp1-/-;hTDP1 cells + 20 nM CPT, ATP luminescence, 48 h; Potency, µM (highest dose often 46.2 µM), for the others: at the top dose activity change, negative = growth inhibition, most hits filed as inhibitors; 420,000 compounds, 12% hits; further: potency means the concentration at half of the fitted maximal effect; nearly all actives have a fitted effect of over 55% in size
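Cell growth measured by CellTiter-Glo luminescence after a minimum 48 h, 37 C compound exposure with 20 nM CPT in Tdp1-knockout DT40 cells stably expressing hTDP1, seeded 400/well; qHTS titration format.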
IL-1B inflam inh: qHTS for Inhibitors of Inflammasome Signaling: IL-1-beta AlphaLISA Primary Screen; THP-1 LPS/ATP IL-1B secretion, AlphaLISA, 16 h; active compounds read low; 360,000 compounds, 4.7% hits; activity change, % at 57.5 µM; in the data active means activity change below about -50%; inconclusive means mostly about -30% to -49%
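THP-1 cells pretreated 1 hr with compounds (up to 57.5 uM final), then stimulated with LPS (250 ng/mL final) plus ATP (1.25 mM final); secreted IL-1B measured by AlphaLISA after 16 hr, decreased signal indicating inhibition.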
Giardia killer: Small Molecules that selectively kill Giardia lamblia: qHTS. Giardia lamblia trophozoite viability. activity change, % at 7.66 µM, hits read low. 340,000 compounds, 0.15% hits. AID 540267, 2011; in the data active means activity change below about -80%; inconclusive means between about -30% and that limit;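 further: parasites exposed to compound for two days anaerobically before the ATP read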
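Anaerobic 48 hrs incubation at 37 deg C of 100 trophozoites/well with test compounds; ATPLite 1-Step luminescence, 15-30 min RT, reports cellular ATP as viability.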
TDP1 inh: qHTS Assay for Inhibitors of Tyrosyl-DNA Phosphodiesterase (TDP1); Tyrosyl-DNA phosphodiesterase 1 (Homo sapiens), Q9NUW8; recombinant TDP1, AlphaScreen DNA substrate cleavage; Potency, µM (series often up to 130 µM), for the others: at the highest dose activity change, negative = inhibition, actives largely listed as inhibitors; 350,000 compounds, 0.28% hits; AID 485290, 2010; further: potency means the concentration at half of the fitted maximal effect; nearly all actives have a fitted effect of over 40% in size
Target sequence (Q9NUW8 whole entry, looked up): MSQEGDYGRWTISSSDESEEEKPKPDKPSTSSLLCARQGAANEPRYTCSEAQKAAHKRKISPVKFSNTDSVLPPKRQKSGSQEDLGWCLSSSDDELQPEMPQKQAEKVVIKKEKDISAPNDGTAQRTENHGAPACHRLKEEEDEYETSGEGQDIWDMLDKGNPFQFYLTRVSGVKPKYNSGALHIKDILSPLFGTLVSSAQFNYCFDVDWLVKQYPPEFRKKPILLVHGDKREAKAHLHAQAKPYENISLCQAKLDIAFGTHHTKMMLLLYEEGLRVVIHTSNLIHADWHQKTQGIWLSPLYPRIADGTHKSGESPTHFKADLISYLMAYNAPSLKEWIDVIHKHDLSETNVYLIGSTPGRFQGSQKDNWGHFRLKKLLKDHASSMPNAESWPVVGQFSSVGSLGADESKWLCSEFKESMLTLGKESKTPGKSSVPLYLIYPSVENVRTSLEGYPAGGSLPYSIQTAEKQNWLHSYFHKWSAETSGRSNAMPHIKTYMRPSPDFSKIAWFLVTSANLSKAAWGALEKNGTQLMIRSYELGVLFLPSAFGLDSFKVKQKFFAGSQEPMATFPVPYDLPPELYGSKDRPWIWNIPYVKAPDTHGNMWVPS
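Tdp1 1 nM final; 15 min RT w/ cpd; substrate 15 nM, 5 min; beads 10 ug/ml, 10 min; AlphaScreen read. Neg ctrl: no enzyme.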
An asterisk follows results filed as active; ? = inconclusive; . = no result shown; [ ] = dose if it differs, or a comment. Shown are actives, neighbours in structure and some others; about 19% of the full set was active somewhere. Unless noted, the call rests on the fitted dose curve; in most records, active means well fitted curve in the direction sought with a large enough effect; inconclusive means small, poorly fitted or top-dose-only effect, or another doubt; inactive means no such curve, though single readings can be large; an effect the other way counts as inactive or inconclusive. On the % scale 0 is the no-effect control and ±100 the full control effect.

SMILES	DT40 TDP1 no CPT	ELG1 repair inh	TDP1 cell CPT	IL-1B inflam inh	Giardia killer	TDP1 inh
CCCCC/C=C\C/C=C\CCCCCCCC(=O)NCCO	-2.3%[4.12 µM]	.	2.7%[4.12 µM]	.	.	8.5%
COc1ccc(/C=C/c2cc(O)cc(O)c2)cc1	4.61µM*	.	2.59µM*	.	.	10.1%[56.1 µM]
CCC(=O)N1N=C2C3CCN(CC3)C2C1c1ccc(C)cc1 (stereo not given)	-0.4%	2.4%	-8.1%	15.0	-22.6	-3.9%
COc1ccc(CNCCc2ccc(Cl)cc2)c(OC)c1OC	9.2µM*	?	16.4µM*	-16.6	12.5	.
CC(=O)OC1CCC2(C)C(CCC3C2CC(=O)C2(C)C3CC(N3CC3)C2C(C)=O)C1 (stereo not given)	13µM*	.	7.31µM*	-72.1*	-7.7	.
COc1ccc(C(=O)c2c(C)n(CCN3CCOCC3)c3ccccc23)cc1	23.7µM*	.	?	.	.	4.7%
Cc1cc(C)cc(N2C(=O)NC(=O)/C(=C\C=C\c3ccco3)C2=O)c1	5.8µM*	?	5.17µM*	-86.2*	-4.3	-1.9%
Cc1ccc2ccccc2c1C	.	.	.	.	.	5.9%
O=C(O)c1nn(Cc2ccc(Cl)c(Cl)c2)c2ccccc12	-3.0%	.	3.5%	.	.	8.5%[56.1 µM]
Cc1ccc([C@H]2C[C@H](n3cc(C4CC4)nn3)[C@@H](O)CN2Cc2cccs2)cc1	?	.	-30.7%	11.2	.	.
O=C(Nc1cccc2ccccc12)c1nn(C23CC4CC(CC(C4)C2)C3)cc1Br	16.4µM*	3.9%	23.1µM*	-3.5	6.6	-5.3%
CCC1(O)C(=O)OCc2c1cc1n(c2=O)Cc2cc3c(N)cccc3nc2-1 (stereo not given)	0.0517µM*	.	0.206µM*	-96.7*	11.5	.
c1ccc2c(CCNCc3ccc4c(c3)OCO4)c[nH]c2c1	?	?	?	-22.9	2.9	-1.6%[56.1 µM]
CCOc1ccc(N2C(=O)/C(=C\c3cccs3)C(=O)NC2=S)cc1	?	?	?	-99.1*	9.2	3.8%
CCN(CC)P(=S)(c1c(C)nc2ccccn12)c1c(C)nc2ccccn12	?	-13.7%	25.9µM*	31.7	0.2	0.0%
CC1OC(OC2C=C3CCC4C(CCC5(C)C(c6ccc(=O)oc6)CCC45O)C3(C)CC2)C(O)C(OC2OC(CO)C(O)C(O)C2O)C1O (stereo not given)	0.184µM*	.	0.164µM*	-70.8*	-17.4	.
COC(=O)C1=C(c2ccc(C(C)=O)cc2)C[C@@H]2CC[C@H]1N2C(=O)N1CCC(O)CC1	4.9%	7.7%	9.6%	15.3	-3.7	0.2%
COCCCn1c(N)c(C(=O)Nc2ccccc2)c2nc3ccccc3nc21	?	16.4µM*	29.1µM*	-75.7*	11.2	4.8%
COc1cccc(NP(=O)(Oc2ccccc2Cl)Oc2ccccc2Cl)c1	18.4µM*	?	?	-87.3*	2.2	-8.2%
CN1CC[C@@]23CCCCC2C1Cc1ccc(O)cc13 (stereo not given in full)	-1.6%[9.04 µM]	.	9.4%[9.04 µM]	.	.	7.5%
CC(C)(O)[C@H]1O[C@@H]2CC[C@]3(C)[C@@]4(C)c5[nH]c6ccccc6c5C[C@@H]4CC[C@]3(O)C2=CC1=O	?	.	?	.	.	13.1%
C=CCOCC1CO1 (stereo not given)	.	.	.	.	.	9.9%
COc1cc(C2c3cc4c(cc3C(OC(C)=O)[C@H]3COC(=O)C23)OCO4)cc(OC)c1OC (stereo not given in full)	0.0326µM*	.	1.03µM*	.	.	7.3%[56.1 µM]
Cc1nn(Cc2ccccc2Cl)c(C)c1C(=O)NC1CCCc2ccccc21 (stereo not given)	-8.9%	-28.1%	-2.1%	24.1	-5.9	-1.9%
Cc1ccc(NC(=O)c2cnc3sc(N4CCOCC4)nn3c2=O)cc1N(C)C	20.6µM*	.	14.6µM*	.	.	-2.9%
SMILES	DT40 TDP1 no CPT	ELG1 repair inh	TDP1 cell CPT	IL-1B inflam inh	Giardia killer	TDP1 inh
c1ccc(N2CCN(c3ccccc3)CC2)cc1	-15.6%	.	10.0%	.	.	.
Cn1cccc1C1CCCN1CC(=O)Nc1ccc(C#N)c(Cl)c1 (stereo not given)	?	?	?	-19.9	-2.4	5.5%
CC(=O)OO	-9.4%	.	-22.6%	.	.	2.1%
O=c1[nH]c2ccccc2n1C1CCN(C(CCc2ccccc2)c2nnnn2C2CCCC2)CC1 (stereo not given)	16.4µM*	.	18.4µM*	-55.2*	.	.
COC(=O)[C@@]1(O)C[C@@H]2O[C@@]1(C)n1c3ccccc3c3c4c(c5c6ccccc6n2c5c31)C(=O)NC4	.	.	.	.	.	3.0%
Cc1oc(-c2cccc(Cl)c2)nc1CN1CCC(C(=O)NCCCN2CCN(c3ccc(F)cc3)CC2)CC1	2.91µM*	.	4.61µM*	.	.	5.8%
Nc1ccccc1C(=O)OCC(=O)N1CCc2ccccc21	-9.4%	?	-2.7%	-0.9	1.8	3.0%
C[N+]1(C)CCCCC1COC(=O)C(O)(c1ccccc1)c1ccccc1 (stereo not given)	-1.7%	.	-3.4%	.	.	.
Cc1ccc(NC(=O)c2ncn(CCCNCCN3CCOCC3)n2)cc1C	-12.3%	.	-13.1%	-2.2	-9.5	.
COc1ccc(N2CCN(C(=O)c3cc(=O)[nH]c4ccccc34)CC2)cc1	?	-0.5%	5.3%	22.9	14.8	6.5%
CC12NC(Cc3ccccc31)c1ccccc12 (stereo not given)	.	.	.	.	.	8.6%
CN(C[C@H](Cc1ccccc1)N(C[C@H](Cc1ccccc1)N(CCC(C)(C)C)N=O)N=O)N=O	?	2.9%	18.4µM*	-1.3	-11.7	5.1%
COC(=O)c1c(NC(=O)C2CC=CCC2C(=O)O)sc2c1CCCCC2 (stereo not given)	?	?	-22.8%	-1.1	-4.4	.
O=C(c1ccc2c3c(cccc13)CC2)C1CCCN(CC2CC2)C1 (stereo not given)	23.1µM*	16.6%	18.4µM*	-116.8*	42.9	0.0%
CC(=O)O[C@@H]1CC[C@]2(C)C3CC[C@@]4(C)C(C[C@@H](O)[C@@H]4O)C3[C@@H](OC(C)=O)C[C@H]2C1 (stereo not given in full)	?	-13.3%	-25.8%	13.4	-25.9	-0.5%
CC[C@]1(C(=O)OC)[C@H]2C(=O)N(Cc3ccccc3)C(=O)[C@H]2[C@H]2CN=C(SCc3ccc(C(=O)OC)cc3)N21	?	?	20.6µM*	19.1	-2.6	-1.7%[56.1 µM]
COc1ccc(Nc2cc(C)c3cc(NC(=O)c4ccccc4Cl)ccc3n2)cc1	9.2µM*	.	20.6µM*	.	.	7.5%
